These results are taken from PubChem BioAssay (NCATS).

This assay in a line: High-throughput drug toxicity screening in the BPDCN cell line Cal-1 (AID 1224825). To be noted: Cal-1 BPDCN cell viability, qHTS; at 45.8 µM (top of the series) unless noted. The text has this: Blastic plasmacytoid dendritic cell neoplasm (BPDCN) is a rare, aggressive and largely incurable hematologic malignancy originating from plasmacytoid dendritic cells (pDCs). Although an initial response to chemotherapy is common, BPDCN prognosis is extremely poor and most patients relapse with drug-resistant disease leading to a median overall survival of ~1 year after diagnosis. To explore novel potential therapeutic strategies in BPDCN, we performed a high-throughput drug toxicity screening in BPDCN cell liens, using of a library of 1,912 small molecules, enriched for compounds that are either approved or in early stages of development for cancer therapy.
A total of 500 exponentially growing Cal-1 cells were seeded per well in 5 uL of media (RPMI + Glutamine, without phenol red plus10% FBS and 1X Pen/Strep) into 1536-well solid white high base tissue culture treated Greiner One Bio Plates (789173-F), using a multidrop combi dispenser and a small sterile cassette. Compounds and controls totaling 23nL per well (negative control DMSO and positive control 9.2 uM Bortezomib-final) were immediately added to the plates using a 1536 head pin tool from Kalypsys. The plates were then covered with stainless steel gasket lids from Kalypsys and incubated for 48 hours at 37C under 95% relative humidity with 5% CO2. After 48 hours, the plates were removed and allowed to reach room temperature before 3 uL of Cell Titer Glo reagent (Promega) were added using an Aurora Flying Reagent Dispenser Bioraptor. The plates were then spun at 1000 rpms to remove bubbles and incubated for 15 minutes at room temperature before reading on a ViewLux using a luminescent filter with a 10 second exposure. The relative luciferase units were used to calculated percent activity using DMSO as 100% and Bortezomib as 0%.
Turning to `CN(C)CCCN1c2ccccc2CCc2ccc(Cl)cc21`, the viability (% of control) worked out at 11.8%.

`CN(C)CCOC(c1ccccc1)c1ccccc1`: the viability (% of control) stood at 38.8%.

As to `CC(C)NCC(O)c1ccc(O)c(O)c1` (stereo not given), the viability (% of control) came to 16%.

With `CC(C(=O)O)c1cccc(C(=O)c2ccccc2)c1` (stereo not given), the viability (% of control) is 103%.

Consider `CC1(C)O[C@H]2CC(=O)OC[C@]23[C@H]2CC[C@@]4(C)[C@H](c5ccoc5)OC(=O)[C@H]5O[C@]54[C@]2(C)C(=O)C[C@@H]13`, for which the viability (% of control) is 118%.

Regarding `COc1cc2nc(N(C)CCCNC(=O)C3CCCO3)nc(N)c2cc1OC` (stereo not given), the viability (% of control) is 115%.

With `Clc1ccc2c(c1)C(N1CCNCC1)=Nc1ccccc1O2`, the viability (% of control) was 102%.

In the case of `COc1ccc(CCN(C)CCCC(C#N)(c2ccc(OC)c(OC)c2)C(C)C)cc1OC` (stereo not given), the viability (% of control) stood at 105% [at 92.2 µM].

As for `O=C(Nc1ccc([N+](=O)[O-])cc1Cl)c1cc(Cl)ccc1O`, the viability (% of control) was 20.3%.

Take `CCOC(=O)c1ncn2c1CN(C)C(=O)c1cc(F)ccc1-2`: the viability (% of control) was 17.4%.

For the molecule `CCCCc1oc2ccccc2c1C(=O)c1cc(I)c(OCCN(CC)CC)c(I)c1`, the viability (% of control) is 8.13%.

Consider `CS(=O)(=O)CCNCc1ccc(-c2ccc3ncnc(Nc4ccc(OCc5cccc(F)c5)c(Cl)c4)c3c2)o1`, for which the viability (% of control) worked out at 2.82%.

Take `O=c1c(-c2ccc(O)cc2)coc2cc(O)cc(O)c12`: the viability (% of control) was found to be 13.8%.

For `Nc1ccn([C@H]2CC[C@@H](CO)O2)c(=O)n1`, the viability (% of control) was 102%.

On to `O=C1Cc2cc(CCN3CCN(c4nsc5ccccc45)CC3)c(Cl)cc2N1`, for which the viability (% of control) came to 94.5%.

Regarding `Cc1cn([C@H]2C[C@H](N=[N+]=[N-])[C@@H](CO)O2)c(=O)[nH]c1=O`, the viability (% of control) amounted to 78.5%.

Turning to `Clc1ccccc1C(c1ccccc1)(c1ccccc1)n1ccnc1`, the viability (% of control) was determined as 74%.

For the molecule `CN1CCN2c3ccccc3Cc3ccccc3C2C1` (stereo not given), the viability (% of control) came to 91.5%.

With `CC#C[C@]1(O)CC[C@H]2[C@@H]3CCC4=CC(=O)CCC4=C3[C@@H](c3ccc(N(C)C)cc3)C[C@@]21C`, the viability (% of control) amounted to 5.97%.

For the molecule `COc1ccc2[nH]cc(CCNC(C)=O)c2c1`, the viability (% of control) came out at 65.3%.

With `NCCCCCC(=O)O`, the viability (% of control) came to 130%.

Regarding `Nc1nnc(-c2cccc(Cl)c2Cl)c(N)n1`, the viability (% of control) amounted to 36.7%.

As to `CN1CCC(=C2c3ccccc3CC(=O)c3sccc32)CC1`, the viability (% of control) came to 23.6%.

In the case of `O=C1c2c(O)ccc(O)c2C(=O)c2c(NCCNCCO)ccc(NCCNCCO)c21`, the viability (% of control) worked out at 2.98%.

`CC(C)(Oc1ccc(C2CC2(Cl)Cl)cc1)C(=O)O` (stereo not given): the viability (% of control) is 9.42% [at 92.2 µM].

`NS(=O)(=O)c1cc2c(cc1Cl)NCNS2(=O)=O`: the viability (% of control) came out at 125%.

In the case of `C[C@](N)(Cc1ccc(O)c(O)c1)C(=O)O`, the viability (% of control) worked out at 66%.

With `NC(=O)OCC(COC(N)=O)c1ccccc1`, the viability (% of control) came to 96.1%.

In the case of `CCN1CCCC1CNC(=O)c1cc(S(=O)(=O)CC)c(N)cc1OC` (stereo not given), the viability (% of control) stood at 55.1%.

In the case of `CN1CCN(CCCN2c3ccccc3Sc3ccc(Cl)cc32)CC1`, the viability (% of control) amounted to 22.7%.

In the case of `CN(C)C(=O)C(CCN1CCC(O)(c2ccc(Cl)cc2)CC1)(c1ccccc1)c1ccccc1`, the viability (% of control) worked out at 12.1%.

Consider `N[C@@H](Cc1c[nH]c2ccc(O)cc12)C(=O)O`, for which the viability (% of control) is 35.8%.

As for `CN1CCC(=C2c3ccccc3C=Cc3ccccc32)CC1`, the viability (% of control) was 35%.

In the case of `O=C1N(c2ccccc2)c2ccccc2C1(Cc1ccncc1)Cc1ccncc1`, the viability (% of control) is 130%.

As for `Cc1ccc(-c2cc(C(F)(F)F)nn2-c2ccc(S(N)(=O)=O)cc2)cc1`, the viability (% of control) amounted to 90.2%.

Take `Clc1ccc(C(c2ccccc2Cl)C(Cl)Cl)cc1` (stereo not given): the viability (% of control) amounted to 18.1%.

`O=C(c1ccc(F)cc1)C1CCN(CCn2c(=O)[nH]c3ccccc3c2=O)CC1`: the viability (% of control) turned out to be 112%.

On to `CC(=O)OCC(CCn1cnc2cnc(N)nc21)COC(C)=O`, for which the viability (% of control) is 106%.

`CC1(CN2CCC(n3c(=O)[nH]c4ccccc43)CC2)OCc2ccccc2-n2cccc21` (stereo not given): the viability (% of control) amounted to 102%.

On to `CNCCCC12CCC(c3ccccc31)c1ccccc12`, for which the viability (% of control) was 13.7%.
